Inconclusive results are not listed. Activity calls are given as the source filed them. How the source made its calls: active means hit-call score of the fitted dose curve at least 0.9, where 1 is the maximum; inconclusive means response in the unintended direction; inactive means score below 0.9.
Target: Oxysterols receptor LXR-beta (Homo sapiens) (UniProt P55055)
Assay: ATG_LXRb_TRANS: Attagene TRANS-FACTORIAL HepG2 Assay for human Liver X Receptor beta (LXRb) (AID 2282981)
Conditions: HepG2 Attagene TRANS GAL4-LXRb reporter, mRNA
Method in brief: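 HepG2 cells transiently transfected with GAL4-UAS reporter units for chimeric NR-Gal4 proteins, dosed for 24 h. Reporter transcripts measured by RT-PCR and capillary electrophoresis; gain-of-signal fitting relative to DMSO.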

Chain of Oxysterols receptor LXR-beta (Homo sapiens) (P55055 whole entry, looked up): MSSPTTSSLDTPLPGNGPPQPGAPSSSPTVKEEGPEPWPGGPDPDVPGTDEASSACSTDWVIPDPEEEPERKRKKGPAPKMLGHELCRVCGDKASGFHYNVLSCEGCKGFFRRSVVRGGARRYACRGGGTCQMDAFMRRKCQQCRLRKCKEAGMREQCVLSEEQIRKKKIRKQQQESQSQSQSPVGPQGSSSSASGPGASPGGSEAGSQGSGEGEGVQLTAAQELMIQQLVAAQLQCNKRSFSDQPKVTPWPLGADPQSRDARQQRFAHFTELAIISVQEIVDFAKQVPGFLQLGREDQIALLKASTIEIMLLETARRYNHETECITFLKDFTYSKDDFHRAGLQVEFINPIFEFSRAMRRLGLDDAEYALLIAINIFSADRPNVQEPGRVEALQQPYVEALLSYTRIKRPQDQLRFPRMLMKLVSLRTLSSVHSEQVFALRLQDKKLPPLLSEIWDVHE

| SMILES | outcome | AC50 |
| --- | --- | --- |
| CC[C@H](C)[C@H]1O[C@]2(C=C[C@@H]1C)C[C@@H]1C[C@@H](C/C=C(\C)[C@@H](O[C@H]3C[C@H](OC)[C@@H](O[C@H]4C[C@H](OC)[C@@H](NC)[C@H](C)O4)[C@H](C)O3)[C@@H](C)/C=C/C=C3\CO[C@@H]4[C@H](O)C(C)=C[C@@H](C(=O)O1)[C@]34O)O2 | inactive |  |
| CON=C(C(=O)OC)c1ccccc1CON=C(C)c1cccc(C(F)(F)F)c1 | inactive |  |
| CC(COc1ccc(Oc2ccccc2)cc1)Oc1ccccn1 (centres undefined) | inactive |  |
| CCc1cnc(C2=NC(C)(C(C)C)C(=O)N2)c(C(=O)O)c1 (centres undefined) | inactive |  |
| COc1cc(OC)nc(Sc2cccc(Cl)c2C(=O)O)n1 | inactive |  |
| COP(=O)(NC(C)=O)SC (centres undefined) | inactive |  |
| COP(=O)(OC)SCn1c(=O)oc2cc(Cl)cnc21 | inactive |  |
| CC(C)N(C(=O)SCC(Cl)=C(Cl)Cl)C(C)C |  | 20.1 µM (active) |
| Cc1cc(C2CC2)nc(Nc2ccccc2)n1 | inactive |  |
| C#CC(C)(C)NC(=O)c1cc(Cl)cc(Cl)c1 | inactive |  |
| Cc1ccn2nc(S(=O)(=O)Nc3c(F)cccc3F)nc2n1 | inactive |  |
| CCc1cccc(CC)c1N(COC)C(=O)CCl | inactive |  |
| CCOP(=O)(SC(C)CC)N1CCSC1=O (centres undefined) | inactive |  |
| CCOP(=S)(Oc1cnc(C(C)(C)C)nc1)OC(C)C (centres undefined) |  | 11.1 µM (active) |
| CCCSP(=O)(OCC)Oc1ccc(Br)cc1Cl (centres undefined) | inactive |  |
| Nc1c(Cl)cc([N+](=O)[O-])cc1Cl | inactive |  |
| CCCSP(=O)(OCC)SCCC | inactive |  |

| SMILES | outcome | AC50 |
| --- | --- | --- |
| O=[N+]([O-])c1cc(C(F)(F)F)c(Cl)c([N+](=O)[O-])c1Nc1ncc(C(F)(F)F)cc1Cl | inactive |  |
| CCC(CC)Nc1c([N+](=O)[O-])cc(C)c(C)c1[N+](=O)[O-] | inactive |  |
| CNc1cnn(-c2cccc(C(F)(F)F)c2)c(=O)c1Cl | inactive |  |
| CNC(=O)Oc1cccc2c1OC(C)(C)O2 | inactive |  |
| CCOP(=S)(OCC)OC(Cl)C(Cl)(Cl)Cl (centres undefined) | inactive |  |
| CCC(=O)Nc1ccc(Cl)c(Cl)c1 | inactive |  |
| CSc1nc(NC(C)C)nc(NC(C)C)n1 | inactive |  |
| CCOP(=O)(NC(C)C)Oc1ccc(SC)c(C)c1 (centres undefined) | inactive |  |
| CCCOc1nn(C(=O)NS(=O)(=O)c2ccccc2C(=O)OC)c(=O)n1C | inactive |  |
| CCCCSP(=O)(SCCCC)SCCCC | inactive |  |
| N#CSCSC#N | inactive |  |
| C#CCC1=C(C)C(OC(=O)C2C(C=C(C)C)C2(C)C)CC1=O (centres undefined) | inactive |  |
| COP(=O)(OC)C(O)C(Cl)(Cl)Cl (centres undefined) |  | 92.4 µM (active) |
| CC1(C(=O)Nc2ccc(O)c(Cl)c2Cl)CCCCC1 | inactive |  |
| CNC(=O)ON=C(SC)C(=O)N(C)C | inactive |  |
| CCCCOC(=O)[C@@H](C)Oc1ccc(Oc2ccc(C#N)cc2F)cc1 | inactive |  |

Target: Hepatocyte nuclear factor 4-alpha (Homo sapiens) (UniProt P41235)
Sequence (P41235 whole entry, looked up): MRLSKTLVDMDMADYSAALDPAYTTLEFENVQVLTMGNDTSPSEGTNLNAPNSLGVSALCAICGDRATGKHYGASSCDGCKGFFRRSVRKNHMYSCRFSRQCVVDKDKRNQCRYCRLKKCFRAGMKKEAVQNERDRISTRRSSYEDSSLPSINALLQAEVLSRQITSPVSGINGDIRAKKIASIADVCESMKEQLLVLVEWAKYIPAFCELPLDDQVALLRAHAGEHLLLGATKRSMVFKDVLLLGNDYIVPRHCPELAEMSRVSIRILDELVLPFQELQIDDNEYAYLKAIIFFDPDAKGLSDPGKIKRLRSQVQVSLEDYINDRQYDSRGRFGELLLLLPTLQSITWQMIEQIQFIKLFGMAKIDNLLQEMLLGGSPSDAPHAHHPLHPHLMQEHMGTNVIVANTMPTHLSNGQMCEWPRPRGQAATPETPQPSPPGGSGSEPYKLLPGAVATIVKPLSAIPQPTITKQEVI
Assay: ATG_HNF4a_TRANS: Attagene TRANS-FACTORIAL HepG2 Assay for human Hepatocyte Nuclear Factor 4 alpha (HNF4a) (AID 2282982)
Conditions: HepG2 HNF4a transactivation reporter, mRNA readout
Method in brief: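 HepG2 cells transiently transfected with HNF4a-Gal4 chimera and GAL4-UAS reporter units, dosed for 24 h. Reporter mRNA measured by RT-PCR, fluorescent primer extension and capillary electrophoresis; gain-of-signal fitted relative to DMSO.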

| SMILES | outcome |
| --- | --- |
| CC[C@H](C)[C@H]1O[C@]2(C=C[C@@H]1C)C[C@@H]1C[C@@H](C/C=C(\C)[C@@H](O[C@H]3C[C@H](OC)[C@@H](O[C@H]4C[C@H](OC)[C@@H](NC)[C@H](C)O4)[C@H](C)O3)[C@@H](C)/C=C/C=C3\CO[C@@H]4[C@H](O)C(C)=C[C@@H](C(=O)O1)[C@]34O)O2 | inactive |
| CON=C(C(=O)OC)c1ccccc1CON=C(C)c1cccc(C(F)(F)F)c1 | inactive |
| CC(COc1ccc(Oc2ccccc2)cc1)Oc1ccccn1 (centres undefined) | inactive |
| COP(=O)(NC(C)=O)SC (centres undefined) | inactive |
| CC(C)N(C(=O)SCC(Cl)=C(Cl)Cl)C(C)C | inactive |
| Cc1cc(C2CC2)nc(Nc2ccccc2)n1 | inactive |
| CCc1cccc(CC)c1N(COC)C(=O)CCl | inactive |
| CCOP(=O)(SC(C)CC)N1CCSC1=O (centres undefined) | inactive |
| CCOP(=S)(Oc1cnc(C(C)(C)C)nc1)OC(C)C (centres undefined) | inactive |
| Nc1c(Cl)cc([N+](=O)[O-])cc1Cl | inactive |
| O=[N+]([O-])c1cc(C(F)(F)F)c(Cl)c([N+](=O)[O-])c1Nc1ncc(C(F)(F)F)cc1Cl | inactive |
| CCOP(=S)(OCC)OC(Cl)C(Cl)(Cl)Cl (centres undefined) | inactive |
| CCC(=O)Nc1ccc(Cl)c(Cl)c1 | inactive |
| CCCOc1nn(C(=O)NS(=O)(=O)c2ccccc2C(=O)OC)c(=O)n1C | inactive |
| N#CSCSC#N | inactive |
| C#CCC1=C(C)C(OC(=O)C2C(C=C(C)C)C2(C)C)CC1=O (centres undefined) | inactive |
| COP(=O)(OC)C(O)C(Cl)(Cl)Cl (centres undefined) | inactive |
| CC1(C(=O)Nc2ccc(O)c(Cl)c2Cl)CCCCC1 | inactive |
| CNC(=O)ON=C(SC)C(=O)N(C)C | inactive |

System: not listed separately
Assay: ATG_M_06_TRANS: Attagene TRANS-FACTORIAL HepG2 Assay for M06 Transcription Factor (Internal Marker) (AID 2282983);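 further: reporter transcript level by RT-PCR then capillary electrophoresis fluorescence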
Conditions: HepG2 Attagene TRANS M06 internal marker reporter
Method in brief: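 Cells: HepG2, transient multi-reporter transfection. Exposure: 24 h. Detection: RT-PCR, 6-FAM labelling, HpaI digestion (2 h, 37 °C), capillary electrophoresis. Baseline: DMSO.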

| SMILES | outcome |
| --- | --- |
| CCCCN(CC)c1c([N+](=O)[O-])cc(C(F)(F)F)cc1[N+](=O)[O-] | inactive |
| CCc1cnc(C2=NC(C)(C(C)C)C(=O)N2)c(C(=O)O)c1 (centres undefined) | inactive |
| COc1cc(OC)nc(Sc2cccc(Cl)c2C(=O)O)n1 | inactive |
| COP(=O)(NC(C)=O)SC (centres undefined) | inactive |
| CC(C)N(C(=O)SCC(Cl)=C(Cl)Cl)C(C)C | inactive |
| Cc1cc(C2CC2)nc(Nc2ccccc2)n1 | inactive |
| C#CC(C)(C)NC(=O)c1cc(Cl)cc(Cl)c1 | inactive |
| Cc1ccn2nc(S(=O)(=O)Nc3c(F)cccc3F)nc2n1 | inactive |
| CCc1cccc(C)c1N(C(=O)CCl)C(C)COC (centres undefined) | inactive |
| CCOP(=S)(Oc1cnc(C(C)(C)C)nc1)OC(C)C (centres undefined) | inactive |
| CCCSP(=O)(OCC)Oc1ccc(Br)cc1Cl (centres undefined) | inactive |
| Nc1c(Cl)cc([N+](=O)[O-])cc1Cl | inactive |
| O=[N+]([O-])c1cc(C(F)(F)F)c(Cl)c([N+](=O)[O-])c1Nc1ncc(C(F)(F)F)cc1Cl | inactive |
| CCC(CC)Nc1c([N+](=O)[O-])cc(C)c(C)c1[N+](=O)[O-] | inactive |
| CNc1cnn(-c2cccc(C(F)(F)F)c2)c(=O)c1Cl | inactive |
| CNC(=O)Oc1cccc2c1OC(C)(C)O2 | inactive |
| CCOP(=S)(OCC)OC(Cl)C(Cl)(Cl)Cl (centres undefined) | inactive |
| CCC(=O)Nc1ccc(Cl)c(Cl)c1 | inactive |
| CCOP(=O)(NC(C)C)Oc1ccc(SC)c(C)c1 (centres undefined) | inactive |
| N#CSCSC#N | inactive |
| C#CCC1=C(C)C(OC(=O)C2C(C=C(C)C)C2(C)C)CC1=O (centres undefined) | inactive |
| CC1(C(=O)Nc2ccc(O)c(Cl)c2Cl)CCCCC1 | inactive |

Reference: PubChem BioAssay (EPA / NIEHS)
